Data on 17 compounds can be found in PubChem BioAssay (EPA / NIEHS).

Results filed as inconclusive are left out. Calls of active or inactive are those of the source. The calls were made as follows: active = hit-call score of the fitted dose curve at least 0.9, where 1 is the maximum; inconclusive = response in the unintended direction; inactive = score below 0.9.

This test in a line: TOX21_p53_BLA_p5_viability: Viability Assessment in the Tox21 HCT-116 p53 Agonism Beta-lactamase Assay, Phase 5 (AID 2283600). In short, it runs like this: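 Decreased CellTiter-Glo luminescence denotes lost viability. Exposure: 16 h at 37C, 5% CO2, with compounds from DMSO stocks diluted 217-fold in wells of 4000 cells.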
As to `O=S(=O)(O)c1ccc2cc(O)c(S(=O)(=O)O)cc2c1`, the call was inactive.

With `CCCCCCCCCCOC(C)=O`, the result was inactive.

As for `c1ccc2c(c1)ccc1cc3c(ccc4ccccc43)cc12`, the call was inactive.

Regarding `CC(C)=CCCC(C)C=O` (configuration not stated), the outcome was inactive.

As to `CCCCCCC(O)CO` (configuration not stated), the result was inactive.

With `O=Cc1ccc(CO)o1`, the outcome was inactive.

Regarding `COc1ccc([C@@H]2CC(=O)c3c(O)cc(O[C@@H]4O[C@H](CO[C@@H]5O[C@@H](C)[C@H](O)[C@@H](O)[C@H]5O)[C@@H](O)[C@H](O)[C@H]4O)cc3O2)cc1OC`, the outcome was inactive.

In the case of `CCOc1ccc(N)c([N+](=O)[O-])c1`, the outcome was inactive.

Regarding `CC(CC=O)c1ccccc1` (configuration not stated), the compound was called inactive.

With `COC(=O)/C=C\C(=O)O`, the compound was called inactive.

As to `CCC(C)OC(=O)c1ccc(O)cc1` (configuration not stated), the outcome was inactive.

On to `O=C1CCCC(=O)O1`, for which the compound was called inactive.

Turning to `CC1=Nc2ccc3ccccc3c2C1(C)C`, the result was inactive.

For `O=C(Nc1cccc(C(F)(F)F)c1)c1cc(Br)cc(Br)c1O`, the result was inactive.

Turning to `CCCOC(=O)CCCCC(=O)OCCC`, the result was inactive.

With `O=C(O)Cc1c(Cl)ccc(Cl)c1Cl`, the call was inactive.

`CCC(CC)C(=O)O`: the result was inactive.
